We go through 21 sequences from paper PMC7862700, “An all-to-all approach to the identification of sequence-specific readers for epigenetic DNA modifications on cytosine”.

What all share (experiment): DAPPL (digital affinity profiling via proximity ligation, sequencing); 10 mM Tris-HCl pH 7.5, 50 mM NaCl, 1 mM DTT, 4% glycerol, room temperature, 30 min; GST-TFs on glutathione beads, 16-mer random dsDNA library, 0.1% formaldehyde crosslink after washing; high values mean tight binding
One assay deals with T1, FLI1 (Homo sapiens, UniProt Q01543 1-452).
T1 sequence: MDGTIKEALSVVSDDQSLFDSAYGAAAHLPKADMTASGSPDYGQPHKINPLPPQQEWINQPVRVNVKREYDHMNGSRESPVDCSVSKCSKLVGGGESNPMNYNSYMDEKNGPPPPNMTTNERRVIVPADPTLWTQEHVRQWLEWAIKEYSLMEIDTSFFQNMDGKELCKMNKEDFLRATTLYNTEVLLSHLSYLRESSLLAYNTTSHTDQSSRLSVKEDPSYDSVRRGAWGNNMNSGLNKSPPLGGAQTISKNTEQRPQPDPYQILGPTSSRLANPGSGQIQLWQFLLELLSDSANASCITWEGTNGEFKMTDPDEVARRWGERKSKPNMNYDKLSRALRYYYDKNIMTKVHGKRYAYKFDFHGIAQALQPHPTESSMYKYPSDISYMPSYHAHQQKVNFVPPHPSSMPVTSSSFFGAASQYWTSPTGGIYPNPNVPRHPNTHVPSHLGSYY
The conditions noted are these: protein: recombinant; tags: N-terminal GST; dsDNA, one strand shown. In outline:
(§1)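 The binding signal reported is, for every hexamer, its read frequency for a factor over its read frequency for the tag-only sample. Reads came from pools of yeast-expressed, GST-fused human transcription factors on glutathione beads, barcoded with DNA and mixed with that sample, which were incubated with 200 nmole of a random double-stranded 16-mer DNA library in Tris/NaCl/DTT/glycerol buffer at room temperature for 30 min. After washing, the pools were crosslinked with 0.1% formaldehyde, proximity-ligated with BsaI/T4 ligase for 1 h at 37 °C, PCR-amplified and sequenced on an Illumina NextSeq500.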

The target of the next assay is SPI1 (Homo sapiens, UniProt P17947 1-270). The conditions noted are these: protein: recombinant; tags: N-terminal GST; dsDNA, one strand shown. Put shortly:
as §1

In the next assay the target is HSF1 (Homo sapiens, UniProt Q00613 1-529). Particulars: protein: recombinant; tags: N-terminal GST; chain copies: 3; dsDNA, one strand shown. In outline:
as §1

The next assay has as its target CRX (Homo sapiens, UniProt O43186 1-299). Particulars: protein: recombinant; tags: N-terminal GST; dsDNA, one strand shown. In outline:
as §1

The next assay has as its target T2, FEV (Homo sapiens, UniProt Q99581 1-238).
T2 sequence: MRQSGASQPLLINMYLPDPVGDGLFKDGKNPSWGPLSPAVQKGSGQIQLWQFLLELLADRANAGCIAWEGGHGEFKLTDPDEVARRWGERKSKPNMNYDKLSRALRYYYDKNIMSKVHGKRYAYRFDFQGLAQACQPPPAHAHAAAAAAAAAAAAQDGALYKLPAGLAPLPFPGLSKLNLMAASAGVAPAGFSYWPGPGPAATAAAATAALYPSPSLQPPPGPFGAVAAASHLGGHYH
The conditions noted are these: protein: recombinant; tags: N-terminal GST; dsDNA, one strand shown. Put shortly:
as §1

The target in a further assay is T3, ETV2 (Homo sapiens, UniProt O00321 1-342).
T3 sequence: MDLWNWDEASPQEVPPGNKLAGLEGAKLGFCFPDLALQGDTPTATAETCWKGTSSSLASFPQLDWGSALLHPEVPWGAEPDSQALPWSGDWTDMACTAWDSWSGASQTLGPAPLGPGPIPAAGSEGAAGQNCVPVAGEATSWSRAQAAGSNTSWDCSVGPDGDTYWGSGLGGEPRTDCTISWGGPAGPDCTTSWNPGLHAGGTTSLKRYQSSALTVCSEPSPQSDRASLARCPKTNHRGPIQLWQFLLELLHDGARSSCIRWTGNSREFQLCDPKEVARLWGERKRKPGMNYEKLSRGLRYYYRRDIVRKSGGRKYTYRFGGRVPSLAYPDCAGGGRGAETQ
Particulars: protein: recombinant; tags: N-terminal GST; dsDNA, one strand shown. In outline:
as §1

A further assay concerns the target T4, ELF5 (Homo sapiens, UniProt Q9UKW6-2 1-255).
T4 sequence: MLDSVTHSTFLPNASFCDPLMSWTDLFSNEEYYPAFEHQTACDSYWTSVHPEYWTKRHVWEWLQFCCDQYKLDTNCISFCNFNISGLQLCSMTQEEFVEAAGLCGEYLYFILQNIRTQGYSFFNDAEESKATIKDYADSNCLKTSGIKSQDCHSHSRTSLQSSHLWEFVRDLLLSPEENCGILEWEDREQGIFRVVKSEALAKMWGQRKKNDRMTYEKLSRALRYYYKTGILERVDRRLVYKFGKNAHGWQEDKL
The conditions noted are these: protein: recombinant; tags: N-terminal GST; dsDNA, one strand shown. In outline:
as §1

Sequence of HSF1 (Q00613 whole entry): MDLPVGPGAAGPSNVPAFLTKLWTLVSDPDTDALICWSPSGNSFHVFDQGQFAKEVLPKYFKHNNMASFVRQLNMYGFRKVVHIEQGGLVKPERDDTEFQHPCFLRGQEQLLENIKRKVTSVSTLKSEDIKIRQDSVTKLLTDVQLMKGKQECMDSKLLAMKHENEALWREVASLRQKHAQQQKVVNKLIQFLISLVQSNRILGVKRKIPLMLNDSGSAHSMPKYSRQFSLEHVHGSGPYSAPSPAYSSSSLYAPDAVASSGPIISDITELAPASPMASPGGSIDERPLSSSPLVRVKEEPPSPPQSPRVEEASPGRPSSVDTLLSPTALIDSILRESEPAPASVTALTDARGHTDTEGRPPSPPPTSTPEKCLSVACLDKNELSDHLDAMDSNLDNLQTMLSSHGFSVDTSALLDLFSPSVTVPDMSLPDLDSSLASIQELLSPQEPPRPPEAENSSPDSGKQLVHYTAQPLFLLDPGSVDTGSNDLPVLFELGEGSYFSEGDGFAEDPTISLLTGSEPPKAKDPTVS
Sequence of CRX (O43186 whole entry): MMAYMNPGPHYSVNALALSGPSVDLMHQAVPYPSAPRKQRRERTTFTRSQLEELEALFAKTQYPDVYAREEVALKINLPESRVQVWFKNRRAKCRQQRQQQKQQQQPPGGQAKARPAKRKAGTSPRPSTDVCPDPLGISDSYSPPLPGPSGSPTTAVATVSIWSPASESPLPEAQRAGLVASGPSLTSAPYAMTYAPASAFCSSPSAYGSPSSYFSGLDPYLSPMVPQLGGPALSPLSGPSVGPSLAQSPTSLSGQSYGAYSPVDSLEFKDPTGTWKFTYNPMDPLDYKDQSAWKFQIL

Take TAGACT: the binding signal with FLI1 is 1.03 fold enrichment (6-mer frequency, TF over GST control); with SPI1 it was 1 fold enrichment (6-mer frequency, TF over GST control); with HSF1, 1.32 fold enrichment (6-mer frequency, TF over GST control); in the assay with CRX, 1.27 fold enrichment (6-mer frequency, TF over GST control).
On to GCTGGT, for which the binding signal with FLI1 is 1.29 fold enrichment (6-mer frequency, TF over GST control); in the assay with SPI1 it was 1.19 fold enrichment (6-mer frequency, TF over GST control); with FEV, 1.1 fold enrichment (6-mer frequency, TF over GST control); in the assay with HSF1 it was 1.06 fold enrichment (6-mer frequency, TF over GST control); with ETV2, 1.1 fold enrichment (6-mer frequency, TF over GST control); in the assay with CRX, 1.05 fold enrichment (6-mer frequency, TF over GST control). Further, the binding signal with ELF5 was 1.09 fold enrichment (6-mer frequency, TF over GST control).
As for CGTCTG, the binding signal with FLI1 is 1.13 fold enrichment (6-mer frequency, TF over GST control); with SPI1, 1.06 fold enrichment (6-mer frequency, TF over GST control); in the assay with FEV it was 1.03 fold enrichment (6-mer frequency, TF over GST control); with HSF1 it was 1.01 fold enrichment (6-mer frequency, TF over GST control); with ETV2, 1.23 fold enrichment (6-mer frequency, TF over GST control).
In the case of TTGCCA, the binding signal in the assay with FLI1 is 1.07 fold enrichment (6-mer frequency, TF over GST control); with SPI1 it was 1.07 fold enrichment (6-mer frequency, TF over GST control); with FEV, 1.11 fold enrichment (6-mer frequency, TF over GST control); with HSF1, 1.01 fold enrichment (6-mer frequency, TF over GST control); with CRX, 1.06 fold enrichment (6-mer frequency, TF over GST control); with ELF5 it was 1.04 fold enrichment (6-mer frequency, TF over GST control).
With GATCAA, the binding signal with FLI1 is 1.01 fold enrichment (6-mer frequency, TF over GST control); with HSF1, 1.25 fold enrichment (6-mer frequency, TF over GST control); with ETV2, 1.19 fold enrichment (6-mer frequency, TF over GST control); with CRX it was 1.52 fold enrichment (6-mer frequency, TF over GST control).
Consider GATCTA, for which the binding signal is 1.12 fold enrichment (6-mer frequency, TF over GST control) in the assay with FLI1; 1 fold enrichment (6-mer frequency, TF over GST control) in the assay with SPI1; 1.41 fold enrichment (6-mer frequency, TF over GST control) with HSF1; 1.11 fold enrichment (6-mer frequency, TF over GST control) with ETV2; 1.41 fold enrichment (6-mer frequency, TF over GST control) with CRX; 1.05 fold enrichment (6-mer frequency, TF over GST control) with ELF5.
With CTAGAA, the binding signal with FLI1 was 1.06 fold enrichment (6-mer frequency, TF over GST control); in the assay with HSF1, 6.29 fold enrichment (6-mer frequency, TF over GST control); with ETV2, 1.03 fold enrichment (6-mer frequency, TF over GST control); with CRX it was 2.13 fold enrichment (6-mer frequency, TF over GST control).
TCTAGA: the binding signal with FLI1 is 1.05 fold enrichment (6-mer frequency, TF over GST control); with HSF1 it was 6.17 fold enrichment (6-mer frequency, TF over GST control); with CRX, 2.19 fold enrichment (6-mer frequency, TF over GST control).
For GCTAAG, the binding signal with FLI1 was 1.13 fold enrichment (6-mer frequency, TF over GST control); with HSF1 it was 1.13 fold enrichment (6-mer frequency, TF over GST control); with ETV2, 1.07 fold enrichment (6-mer frequency, TF over GST control); in the assay with CRX it was 1.75 fold enrichment (6-mer frequency, TF over GST control); in the assay with ELF5 it was 1.01 fold enrichment (6-mer frequency, TF over GST control).
In the case of ATAAGT, the binding signal in the assay with FLI1 is 1.08 fold enrichment (6-mer frequency, TF over GST control); in the assay with SPI1, 1 fold enrichment (6-mer frequency, TF over GST control); with HSF1, 1.28 fold enrichment (6-mer frequency, TF over GST control); in the assay with ETV2, 1.05 fold enrichment (6-mer frequency, TF over GST control); with CRX it was 1.79 fold enrichment (6-mer frequency, TF over GST control).
Take CATGCG: the binding signal is 1.01 fold enrichment (6-mer frequency, TF over GST control) with FLI1; 1.07 fold enrichment (6-mer frequency, TF over GST control) in the assay with HSF1; 1 fold enrichment (6-mer frequency, TF over GST control) in the assay with ETV2.
For TGGTTG, the binding signal was 1.04 fold enrichment (6-mer frequency, TF over GST control) in the assay with FLI1; 1.06 fold enrichment (6-mer frequency, TF over GST control) with SPI1; 1 fold enrichment (6-mer frequency, TF over GST control) with ELF5.
As for GCTGCA, the binding signal with FLI1 was 1.09 fold enrichment (6-mer frequency, TF over GST control); with SPI1, 1 fold enrichment (6-mer frequency, TF over GST control); with FEV it was 1.01 fold enrichment (6-mer frequency, TF over GST control); with ETV2, 1.01 fold enrichment (6-mer frequency, TF over GST control).
ATGGGG: the binding signal with FLI1 was 1.11 fold enrichment (6-mer frequency, TF over GST control); in the assay with SPI1 it was 1.11 fold enrichment (6-mer frequency, TF over GST control); with FEV, 1.05 fold enrichment (6-mer frequency, TF over GST control); with ETV2, 1.16 fold enrichment (6-mer frequency, TF over GST control); in the assay with CRX, 1.03 fold enrichment (6-mer frequency, TF over GST control); with ELF5, 1.1 fold enrichment (6-mer frequency, TF over GST control).
On to ATTCGG, for which the binding signal is 1.01 fold enrichment (6-mer frequency, TF over GST control) in the assay with FLI1 and 1.11 fold enrichment (6-mer frequency, TF over GST control) with HSF1.
Consider TTGGAT, for which the binding signal was 1.02 fold enrichment (6-mer frequency, TF over GST control) with FLI1; 1 fold enrichment (6-mer frequency, TF over GST control) with FEV; 1.21 fold enrichment (6-mer frequency, TF over GST control) with HSF1; 1.39 fold enrichment (6-mer frequency, TF over GST control) with CRX.
Consider TTGGAA, for which the binding signal with FLI1 is 1.01 fold enrichment (6-mer frequency, TF over GST control); in the assay with HSF1, 1.32 fold enrichment (6-mer frequency, TF over GST control); with ETV2, 1.02 fold enrichment (6-mer frequency, TF over GST control); with CRX, 1.07 fold enrichment (6-mer frequency, TF over GST control).
For the sequence GATTAA, the binding signal was 1.01 fold enrichment (6-mer frequency, TF over GST control) with FLI1; 1.02 fold enrichment (6-mer frequency, TF over GST control) in the assay with FEV; 2.83 fold enrichment (6-mer frequency, TF over GST control) in the assay with HSF1; 1.11 fold enrichment (6-mer frequency, TF over GST control) with ETV2; 4.96 fold enrichment (6-mer frequency, TF over GST control) with CRX.
Take TAGGTA: the binding signal is 1.02 fold enrichment (6-mer frequency, TF over GST control) with FLI1; 1 fold enrichment (6-mer frequency, TF over GST control) with FEV; 1.03 fold enrichment (6-mer frequency, TF over GST control) with HSF1; 1.22 fold enrichment (6-mer frequency, TF over GST control) with CRX.
As for AGCTGA, the binding signal with FLI1 is 1.02 fold enrichment (6-mer frequency, TF over GST control); with SPI1, 1.01 fold enrichment (6-mer frequency, TF over GST control); in the assay with ETV2, 1.08 fold enrichment (6-mer frequency, TF over GST control); with CRX, 1.11 fold enrichment (6-mer frequency, TF over GST control).
ACCCCT: the binding signal with FLI1 was 1.11 fold enrichment (6-mer frequency, TF over GST control); with SPI1, 1.1 fold enrichment (6-mer frequency, TF over GST control); in the assay with FEV, 1.08 fold enrichment (6-mer frequency, TF over GST control); with ETV2, 1.17 fold enrichment (6-mer frequency, TF over GST control); with ELF5, 1 fold enrichment (6-mer frequency, TF over GST control).
